# Screening results from PubChem.
# Only some compounds are listed: those with a hit (about 17% of all), similar ones and a draw of the others.
# TDP1 cell noCPT = qHTS for Inhibitors of human tyrosyl-DNA phosphodiesterase 1 (TDP1): qHTS in cells in absence of CPT | 420,000 compounds, 15% hits | Potency, µM (series often up to 46.2 µM), most hits filed as inhibitors | DT40 Tdp1-/- hTDP1 cells, no CPT, ATP luminescence, 48 h | AID 686978, 2013; note: nearly all actives have a fitted effect of over 55% in size
#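 Luminescent ATP content (CellTiter-Glo) served as the growth readout. Knockout chicken DT40 cells expressing human TDP1 were exposed to compounds without camptothecin for a minimum 48 hr at 37 °C.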
# TDP1 inh = qHTS Assay for Inhibitors of Tyrosyl-DNA Phosphodiesterase (TDP1); Tyrosyl-DNA phosphodiesterase 1 (Homo sapiens), Q9NUW8; recombinant TDP1, AlphaScreen DNA substrate cleavage; Potency, µM (series often up to 130 µM), hits mostly inhibitors; 350,000 compounds, 0.28% hits; note: nearly all actives have a fitted effect of over 40% in size
# Target sequence (Q9NUW8 whole entry, looked up): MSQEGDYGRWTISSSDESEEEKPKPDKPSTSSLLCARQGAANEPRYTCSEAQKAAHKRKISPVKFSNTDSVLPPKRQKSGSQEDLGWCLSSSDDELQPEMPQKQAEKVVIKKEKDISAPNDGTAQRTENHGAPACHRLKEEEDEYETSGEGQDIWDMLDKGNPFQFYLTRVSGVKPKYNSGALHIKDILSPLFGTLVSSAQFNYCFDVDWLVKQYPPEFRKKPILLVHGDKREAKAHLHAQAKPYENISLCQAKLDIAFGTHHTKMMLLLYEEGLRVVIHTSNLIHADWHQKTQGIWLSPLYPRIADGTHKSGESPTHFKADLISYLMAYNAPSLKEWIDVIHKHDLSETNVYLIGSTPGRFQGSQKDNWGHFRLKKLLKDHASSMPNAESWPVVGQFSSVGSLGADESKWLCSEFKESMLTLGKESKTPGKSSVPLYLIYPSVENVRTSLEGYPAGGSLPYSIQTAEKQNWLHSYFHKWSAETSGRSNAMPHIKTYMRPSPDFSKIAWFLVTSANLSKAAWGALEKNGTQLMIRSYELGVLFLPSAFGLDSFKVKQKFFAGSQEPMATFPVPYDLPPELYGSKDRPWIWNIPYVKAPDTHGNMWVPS
#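 Steps: enzyme plus compound, 15 min RT; add biotin/phosphotyrosine-FITC oligonucleotide (15 nM final), react 5 min; add donor/acceptor beads (10 ug/ml final), 10 min; read AlphaScreen. Tdp1 at 1 nM final.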
# ClpP mod = qHTS Assay for Activators of ClpP; Potency, µM (top dose mostly 57.5 µM); ATP-dependent Clp protease proteolytic subunit (Bacillus subtilis (strain 168)), P80244; 340,000 compounds, 1.9% hits; purified B. subtilis ClpP, FRET peptide cleavage, 20 min; active = well fitted falling curve with a large enough effect; inconclusive = small, poorly fitted or top-dose-only effect; inactive = no such curve, though single readings can be large or run the other way; note: the source files actives as falling curves though it sought activators and does not explain the sign; nearly all actives have a fitted effect of over 65% in size
#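 ClpP 10 microg/mL final, pH 8 Tris/KCl buffer with BSA, glycerol, Tween-20; compound pinned in; FRET-FV substrate; RT 20 min; Ex320/Em430; ΔFRET vs ADEP 5.8 microM, DMSO, no enzyme.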
# DT40 TDP1 CPT = qHTS for Inhibitors of human tyrosyl-DNA phosphodiesterase 1 (TDP1): qHTS in cells in presence of CPT. Potency, µM (titrated, usually from 46.2 µM), most hits filed as inhibitors. 420,000 compounds, 12% hits. chicken DT40 Tdp1-/-;hTDP1 cells + 20 nM CPT, ATP luminescence, 48 h; note: nearly all actives have a fitted effect of over 55% in size
#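 Chicken DT40 Tdp1-/- cells complemented with human TDP1, 400 cells/well, exposed to compounds plus 20 nM camptothecin for at least 48 h at 37 C; viability read as ATP content by CellTiter-Glo luminescence.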
# A number is an active result; – = inactive; ? = inconclusive; · = no result shown; [ ] = dose if it differs, or a comment. Unless noted, calls come from the whole dose curve; as a rule, active = well fitted curve in the direction sought with a large enough effect; inconclusive = small, poorly fitted or top-dose-only effect, or another doubt; inactive = no such curve, though single readings can be large; an effect the other way counts as inactive or inconclusive.
SMILES,TDP1 cell noCPT,TDP1 inh,ClpP mod,DT40 TDP1 CPT
CC(C)(C)n1ncc2c(=O)n(CC(=O)NCc3ccco3)cnc21,?,–,–,?
c1ccc2[nH]c(CSc3nc4ccccc4s3)nc2c1,15µM,–,–,?
O=C(Cc1ccc(F)cc1)Nc1nc(-c2ccc(F)c(F)c2)cs1,?,·,–,8.2µM
COc1ccc(N(CC(=O)NCc2ccc3c(c2)OCO3)S(=O)(=O)c2ccccc2[N+](=O)[O-])c(OC)c1,?,–,–,26µM
O=C1CCC(c2ccc3ccccc3c2)O1 (configuration not stated),–,·,·,?
C[C@H]1CN([C@@H](C)CO)S(=O)(=O)c2ccc(Br)cc2O[C@H]1CN(C)C(=O)Nc1ccccc1F,–,·,–,–
Cc1ccc(C(=O)C[n+]2cc(-c3ccc(C)cc3)n3c2CCCCC3)cc1,0.15µM,–,–,0.21µM
Cc1ccnc(NC(=O)COc2ccc(Cl)cc2)n1,–,–,–,–
COc1ccc(OC)c(NC(=O)c2nc(S(=O)(=O)Cc3ccccc3F)ncc2Cl)c1,0.63µM,·,–,1µM
CC(C)C[C@H]1CN([C@@H](CC(C)C)CN2CCCC2CN2C(=S)NC[C@@H]2Cc2ccc(O)cc2)C(=S)N1CC1CCCCC1 (some centres not stated),?,·,–,?
COc1ccc(-c2noc(CN(C)C(=O)c3ccoc3C)n2)cc1,16µM,–,·,?
CCCNC(=O)CSc1c2c(nc3ccc(Cl)cc13)CCCC2,?,–,–,?
Cc1ccc(N(C)C(=O)c2ccc(CNc3c(N4CCC(C)CC4)c(=O)c3=O)cc2)cc1,?,–,·,?
O=C(/C=C/c1cccc(F)c1)Nc1ccc(S(=O)(=O)N2CCOCC2)cc1,?,–,–,?
Cc1cc(C)cc(Nc2ncnc3sc4c(c23)CCCC4)c1,–,–,–,–
C=CCOc1nc2c(c(=O)n(Cc3ccc(Cl)cc3)c(=O)n2C)n1C,12µM,–,–,?
CCCn1c(NC(=O)CN2C(=O)NC3(CCCCC3)C2=O)nc2ccccc21,23µM,·,·,?
Cc1cccc(NC(=O)C2CC(=O)n3cnnc3S2)c1 (configuration not stated),5.8µM,–,–,4.6µM
Oc1ccc(-c2nc3ccccn3c2Nc2ccc3c(c2)OCCO3)cc1,?,–,–,?
Cc1ccc(NC(=O)NCCOCCn2c(=O)oc3ccccc32)cc1C,4.11µM,–,–,5.8µM
O=C(CSc1nnc(CNC(=O)c2ccco2)o1)Nc1ccc(Br)cc1,–,–,–,–
CCOC(=O)c1cccc(-n2c(C)cc(C=O)c2C)c1,–,–,–,–
Cc1ccccc1OCC(=O)Nc1sc2c(c1C(=O)OC(C)C)CCCC2,–,–[12.3 µM],–,–
CC(=O)c1cc(-c2ccccc2)n(CC(=O)NCCc2ccc(C)cc2)c1C,8.2µM,–,–,15µM
Cc1nn(C)c2c1c(-c1ccccc1)cc(=O)n2C(C)C(=O)NCCc1ccc(Cl)cc1 (configuration not stated),?,–,–,?
SMILES,TDP1 cell noCPT,TDP1 inh,ClpP mod,DT40 TDP1 CPT
O=C(NCc1ccco1)c1cnn2c1NC(c1ccc(Br)cc1)CC2C(F)(F)F (configuration not stated),4.1µM,–,–,4.1µM
COc1ccc(-c2csc(=Nc3c(C)n(C)n(-c4ccccc4)c3=O)n2C(C)(C)C)cc1,–,–,–,–
COc1cc(=O)n2c(c1C(=O)NCc1ccc3c(c1)OCO3)CCN(C(=O)c1cccc(F)c1)CC2,–,·,·,–
CN(C)c1ccc(N=Cc2nc(-c3ccccc3)oc2O)cc1,–,–,22.4µM,–
Cn1nnnc1SCC(=O)Nc1nc(-c2ccccc2)c(-c2ccccc2)o1,?,–,–,?
COc1ccc(S(=O)(=O)N(CCN2CCOCC2)Cc2cc(OC)ccc2OC)cc1,13µM,–,–,–
CCOCN(C(=O)Cn1cnc2cc(C)c(C)cc21)c1c(C)cccc1CC,16.4µM,–,–,20.6µM
O=C1C2C3C=CC(C3)C2C(=O)N1/N=C/c1cc(Br)cc([N+](=O)[O-])c1O (configuration not stated),23.1µM,–,–,?
CCOc1ccccc1C(=O)N1c2ccccc2Sc2ccccc21,13µM,–,–,10.3µM
Fc1ccc(-c2cc3ncc4c(n3n2)-c2cc(Cl)ccc2OC4)cc1,–,–,–,–
COc1ccccc1N/C(=N/S(=O)(=O)c1ccc(C)cc1)c1ccccc1,18µM,–,–,?
CCOC(=O)/C=C/C(=O)Nc1ccc(S(=O)(=O)N2CCc3ccccc32)cc1,14.6µM,·,–,23.1µM
CCNC(=O)c1ccc2nc(Cc3ccccc3)oc2c1,?,–,–,?
CC(NC(=O)Cn1ccsc1=N)C12CC3CC(CC(C3)C1)C2 (configuration not stated),23µM,–,–,16µM
Cc1cc(C)cc(NC(=O)c2cc(S(=O)(=O)NCCC3=CCCCC3)ccc2F)c1,?,–,–,?
Cc1ccc(S(=O)(=O)NCc2ccc(C(=O)N3CCN(c4ccc([N+](=O)[O-])cc4)CC3)cc2)cc1,9.2µM,–,–,16.4µM
COc1ccc(OC)c(NS(=O)(=O)c2ccc(NC(=O)C3COc4ccccc4O3)cc2)c1 (configuration not stated),18µM,–,–,15µM
CCCC(=O)Nc1cc(S(=O)(=O)N(CC)CC)ccc1Cl,?,–,–,–
O=C(N/N=C/c1cccs1)c1cccnc1,23.1µM,–,·,–
c1ccc(SC23CCCCN(CCC2)[C@]32CO2)cc1 (some centres not stated),–,·,–,–
CCCOc1ccccc1C1C(C(=O)OC)=CN(C(C)C)C=C1C(=O)OC,–,·,16µM,–
NC(CO)c1csc(Nc2ccc(C(F)(F)F)cn2)n1 (configuration not stated),?,·,–,?
CCN1/C(=C/c2cc[n+](CCCS(=O)(=O)[O-])c3ccccc23)Sc2ccccc21,–,–,·,–
CCc1ccc(Nc2ncnc3sc4c(c23)CCCC4)cc1,18µM,–,–,21µM
Cc1cc(Br)cn2c(Cc3ccsc3)c(-c3cccc(Br)c3)nc12,–,·,–,–
SMILES,TDP1 cell noCPT,TDP1 inh,ClpP mod,DT40 TDP1 CPT
CC1CCN(c2c(NCc3ccc(C(=O)N(C)C4CCCCC4)cc3)c(=O)c2=O)CC1,–,·,–,?
COc1ccc(-c2cc3nc(C)cc(N4CCN(C(=O)c5cccnc5)CC4)n3n2)cc1,23µM,·,?,?
Cc1ccc(-c2nc3ccccc3s2)cc1NC(=S)NC(=O)/C=C/c1ccco1,13µM,–,–,?
CCOC(=O)CNC(=O)N1[C@H](c2cccs2)[C@@H](C)C(=O)[C@@H](C)[C@@H]1c1cccs1,–,–,–,?
O=C(Nc1cccc(Cl)c1)Nc1ccccc1C(=O)NCc1ccco1,18µM,–,–,18µM
CC(C)N1CCc2c(sc(NC(=O)c3ccc(S(=O)(=O)N(C)CC4CCCO4)cc3)c2C(N)=O)C1 (configuration not stated),–,–,–,–
O=C(CSc1nnnn1C1CCCCC1)Nc1nc2c(s1)CCCC2,21µM,–,–,15µM
